This passage reports potency estimated from few doses results from paper PMC11062922 (Nature Chemical Biology, 2023).

One experiment has as its system FLT4. More on the design: species or system human, MV4-11 + K-562 + COLO205 + SK-N-BE2 + OVCAR-8. Conditions: read-out: apparent Kd, compound concentrations: 100 nM and 1000 nM (sheet 'Samples'), n = 1.
The test system of a further experiment is NQO2. More on the design: species or system human, MV4-11 + K-562 + COLO205 + SK-N-BE2 + OVCAR-8. Particulars: read-out: apparent Kd; compound concentrations: 100 nM and 1000 nM (sheet 'Samples'), CATDS: 0.45168770198248398; n = 1.
A further experiment has as its system FLT3. Also on record: species or system human, MV4-11 + K-562 + COLO205 + SK-N-BE2 + OVCAR-8. Particulars: read-out: apparent Kd, compound concentrations: 100 nM and 1000 nM (sheet 'Samples'), n = 1.
The next experiment deals with PDGFRB. More on the design: species or system human, MV4-11 + K-562 + COLO205 + SK-N-BE2 + OVCAR-8. Conditions: read-out: apparent Kd, compound concentrations: 100 nM and 1000 nM (sheet 'Samples'), n = 1.
A further experiment concerns ILK. More on the design: species or system human, MV4-11 + K-562 + COLO205 + SK-N-BE2 + OVCAR-8. Conditions: read-out: apparent Kd; compound concentrations: 100 nM and 1000 nM (sheet 'Samples'), CATDS: 0.155345852963269; n = 1.
A further experiment concerns MAP2K1. More on the design: species or system human, MV4-11 + K-562 + COLO205 + SK-N-BE2 + OVCAR-8. Particulars: read-out: apparent Kd; compound concentrations: 100 nM and 1000 nM (sheet 'Samples'), CATDS: 0.15695729249265; n = 1.
The subject of another experiment is MYLK3. Also on record: species or system human, MV4-11 + K-562 + COLO205 + SK-N-BE2 + OVCAR-8. Conditions: read-out: apparent Kd; compound concentrations: 100 nM and 1000 nM (sheet 'Samples'), CATDS: 0.17793919150823601; n = 1.
The next experiment relates to TNIK. More on the design: species or system human, MV4-11 + K-562 + COLO205 + SK-N-BE2 + OVCAR-8. Particulars: read-out: apparent Kd; compound concentrations: 100 nM and 1000 nM (sheet 'Samples'), CATDS: 0.18945964172461099; n = 1.
A further experiment relates to MAP3K1. More on the design: species or system human, MV4-11 + K-562 + COLO205 + SK-N-BE2 + OVCAR-8. Conditions: read-out: apparent Kd; compound concentrations: 100 nM and 1000 nM (sheet 'Samples'), CATDS: 0.23263789115969999; n = 1.
Another experiment concerns TTN. Also on record: species or system human, MV4-11 + K-562 + COLO205 + SK-N-BE2 + OVCAR-8. Conditions: read-out: apparent Kd; compound concentrations: 100 nM and 1000 nM (sheet 'Samples'), CATDS: 0.29545284543589501; n = 1.
The next experiment has as its system JAK2. More on the design: species or system human, MV4-11 + K-562 + COLO205 + SK-N-BE2 + OVCAR-8. Particulars: read-out: apparent Kd; compound concentrations: 100 nM and 1000 nM (sheet 'Samples'), CATDS: 0.29115403437322901; n = 1.
For another experiment, the system named is PIP4K2C. More on the design: species or system human, MV4-11 + K-562 + COLO205 + SK-N-BE2 + OVCAR-8. Particulars: read-out: apparent Kd; compound concentrations: 100 nM and 1000 nM (sheet 'Samples'), CATDS: 0.16088368333560399; n = 1.
A further experiment addresses Q6ZSR9 (human, UniProt Q6ZSR9). Also on record: species or system MV4-11 + K-562 + COLO205 + SK-N-BE2 + OVCAR-8. Conditions: read-out: apparent Kd; compound concentrations: 100 nM and 1000 nM (sheet 'Samples'), CATDS: 0.15174967066440201; n = 1.
In a further experiment the test system is FN3K. Also on record: species or system human, MV4-11 + K-562 + COLO205 + SK-N-BE2 + OVCAR-8. Conditions: read-out: apparent Kd; compound concentrations: 100 nM and 1000 nM (sheet 'Samples'), CATDS: 0.30544658046652101; n = 1.
A further experiment concerns ROCK1. Also on record: species or system human, MV4-11 + K-562 + COLO205 + SK-N-BE2 + OVCAR-8. Particulars: read-out: apparent Kd; compound concentrations: 100 nM and 1000 nM (sheet 'Samples'), CATDS: 0.35168740775253199; n = 1.
A further experiment has as its system ROCK2. Also on record: species or system human, MV4-11 + K-562 + COLO205 + SK-N-BE2 + OVCAR-8. Conditions: read-out: apparent Kd; compound concentrations: 100 nM and 1000 nM (sheet 'Samples'), CATDS: 0.34690050634706199; n = 1.
The test system of another experiment is GAK. More on the design: species or system human, MV4-11 + K-562 + COLO205 + SK-N-BE2 + OVCAR-8. Particulars: read-out: apparent Kd, compound concentrations: 100 nM and 1000 nM (sheet 'Samples'), n = 1.
Another experiment has as its system NQO1. More on the design: species or system human, MV4-11 + K-562 + COLO205 + SK-N-BE2 + OVCAR-8. Conditions: read-out: apparent Kd; compound concentrations: 100 nM and 1000 nM (sheet 'Samples'), CATDS: 0.42980166948746801; n = 1.
A further experiment relates to FN3KRP. More on the design: species or system human, MV4-11 + K-562 + COLO205 + SK-N-BE2 + OVCAR-8. Conditions: read-out: apparent Kd; compound concentrations: 100 nM and 1000 nM (sheet 'Samples'), CATDS: 1; n = 1.
Another experiment has as its system STK10. More on the design: species or system human, MV4-11 + K-562 + COLO205 + SK-N-BE2 + OVCAR-8. Particulars: read-out: apparent Kd; compound concentrations: 100 nM and 1000 nM (sheet 'Samples'), CATDS: 0.42195435963049299; n = 1.

Read-outs that look alike come from different tables or passages of the source.

Chain of Q6ZSR9 (Q6ZSR9 whole entry, looked up): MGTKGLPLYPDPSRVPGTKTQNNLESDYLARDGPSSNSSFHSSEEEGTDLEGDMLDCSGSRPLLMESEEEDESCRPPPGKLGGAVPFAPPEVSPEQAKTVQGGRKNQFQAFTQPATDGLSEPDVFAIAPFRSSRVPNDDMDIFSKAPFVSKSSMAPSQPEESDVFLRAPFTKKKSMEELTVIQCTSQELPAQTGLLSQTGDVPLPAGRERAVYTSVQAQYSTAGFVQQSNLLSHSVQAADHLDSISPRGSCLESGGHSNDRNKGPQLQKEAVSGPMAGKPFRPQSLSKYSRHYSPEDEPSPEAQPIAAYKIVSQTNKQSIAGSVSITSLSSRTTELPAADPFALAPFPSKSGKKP

Consider `CN1C(=O)C(c2c[nH]c3ccccc23)=C(c2c[nH]c3ccccc23)C1=O` [RO0316045-000], for which the results for the potency estimated from few doses in the experiment with FLT4 (CATDS: 0.55988503208503904) and with NQO2 were 1370 nM and 2110 nM, respectively.
For `COc1ccc(Nc2ncc(-c3ccccc3)o2)cc1OC.Cl` [GW575533A], the figures for the potency estimated from few doses in the experiment on FLT3 (CATDS: 0.92036474930911705) and with PDGFRB (CATDS: 0.343232825956933) were 4.09 nM and 90.5 nM, respectively.
Turning to `COc1cc[nH]c1/C=C1\C(=O)Nc2ccccc21` [RO0272159-000], the potency estimated from few doses in the experiment on FLT3 (CATDS: 0.77308167829792795) is 55.1 nM; with ILK, 1910 nM; with MAP2K1, 1850 nM; in the experiment with MYLK3, 1280 nM; in the experiment on TNIK, 1080 nM.
Turning to `O=C(Nc1n[nH]c2nc(-c3ccco3)c(Br)cc12)c1ccc(CN2CCCC2)cc1.O=C(O)[C@H](O)[C@@H](O)C(=O)O` [SB-742352-AC], the potency estimated from few doses in the experiment on FLT3 (CATDS: 0.23628807978612301) is 1550 nM; in the experiment with MAP3K1, 1600 nM; in the experiment on PDGFRB (CATDS: 0.24481499220571501) it was 1430 nM; in the experiment with TTN, 1010 nM.
`COc1ccccc1Nc1ncc(-c2ccccc2)o1.Cl` [GW577921A]: the potency estimated from few doses in the experiment on FLT3 (CATDS: 0.90882717599339502) is 14.3 nM; in the experiment with JAK2, 370 nM; in the experiment on PDGFRB (CATDS: 0.22396051882089299) it was 1080 nM.
For `COc1cc(Nc2ncc(-c3ccccc3)o2)cc(OC)c1OC` [GW627512B], the potency estimated from few doses with FLT3 (CATDS: 0.90210431278154302) is 20.2 nM; in the experiment with FLT4 (CATDS: 0.159173325469706) it was 1850 nM; in the experiment with PDGFRB (CATDS: 0.20817935834978499), 858 nM; with PIP4K2C, 1790 nM; in the experiment with Q6ZSR9 it was 2170 nM.
For the compound `NS(=O)(=O)c1cccc(N/C=C2\C(=O)Nc3ccc(S(=O)(=O)Cc4c(Cl)cccc4Cl)cc32)c1` [GSK398099A], the potency estimated from few doses in the experiment on FN3K was 2240 nM; in the experiment on ROCK1, 1680 nM; in the experiment on ROCK2, 1720 nM.
`C#Cc1cccc(Nc2ncnc3ccc(OCCCCNCCS(C)(=O)=O)cc23)c1` [GW680191X]: the potency estimated from few doses with GAK (CATDS: 0.59760522623710299) was 804 nM; in the experiment on NQO1, 1580 nM.
On to `Cn1nc(-c2ccc(NC(=O)Nc3ccc4ccccc4c3)c(F)c2)c2cnc(NCCN3CCOCC3)nc21.O=C(O)C(F)(F)F` [SB-750250-M], for which the potency estimated from few doses in the experiment with FN3KRP is 1800 nM.
For `C#Cc1cccc(Nc2ncnc3cc(OCCOC)c(OCCOC)cc23)c1.Cl` [GW459135A], the potency estimated from few doses is 949 nM in the experiment with GAK (CATDS: 0.61346853975848203) and 2060 nM in the experiment with STK10.
